Experimental data taken from PubChem BioAssay (EPA / NIEHS).
The source made the active and inactive calls. The calls were made as follows: active = hit-call score of the fitted dose curve at least 0.9, where 1 is the maximum; inactive = score below 0.9.

read-out: Thyroid Hormone Responsive (THRSP), THRSP (gene 7069); experiment: LTEA_HepaRG_THRSP: Life Technologies and Expression Analysis (LTEA) Assay for Thyroid Hormone Responsive (THRSP) using HepaRG (AID 2283536); settings: mRNA level, 48 h; actives raise or lower the signal
Protocol: LTEA_HepaRG is a cell based, multiplexed-readout assay that uses HepaRG, a human liver cell line, with measurements taken at 48 hours after chemical dosing on a 96-well plate.LTEA_HepaRG_THRSP is one of 102 assay component(s) measured in the LTEA HepaRG cell culture assay. It is a marker of NR mediated metabolism.Data from the assay component LTEA_HepaRG_THRSP was analyzed into 1 endpoint. This assay endpoint, LTEA_HepaRG_THRSP, was analyzed with bidirectional fitting relative to DMSO as the negative control and baseline of activity. Using a type of inducible reporter, measures of mRNA induction for gain or loss-of-signal activity can be used to understand regulation of transcription factor activity. To generalize the intended target to other relatable targets, this assay endpoint is annotated to the growth factor intended target family, where the subfamily is NR mediated metabolism.
A total of 1060 chemcials from the ToxCast library were tested in eight-point concentration-response experiments. Cell culture and cytotoxicity assays were conducted at Thermo Fisher Scientific's Custom Services facility (Madison, WI). A single lot of human HepaRG cells (Thermo Fisher Scientific, Frederick, MD) was used for the cell culture experiments. 96-well format collagen type I coated plates of human HepaRG cells were prepared using established methods. Briefly, cryopreserved HepaRG cells were thawed, plated at a density of approximately 100,000 cells/well in HepaRG Thaw, Plate, and General Purpose media (HPRG770, Thermo Fisher Scientific), and incubated for 48 hours. 0.5% DMSO was selected as vehicle control to balance the requisite need of DMSO in HepaRG cultures to maintain differentiation (for example, baseline metabolism, proportions of hepatocytes vs. cholangiocytes), while enabling further hepatic receptor pathway activation (for example, PXR and CAR) in response to chemical exposure. 48 hours after plating, the culture medium was replaced with HepaRG Serum-Free Incudtion Media. Cells were exposed to each test chemical in duplicate and maintained in CO2 incubators for another 48 hours. Chemical plates were thawed to room temperature and 200x concentrations of treatment groups were prepared. 8-point conentration-reponse curves were made with the highest exposure at 100 uM, followed by half-log dilutions, all in 0.5% DMSO. Each test plate contained variouse controls, induction positive controls (1mM phenobarbital), cytotoxicity positive controls ([…] aflatoxin B1), vehicle controls (0.5% DMSO), and total lysis controls (0.5% DMSO). Cell morphology images were taken using an Essen IncuCyte FLR automated microscope, with six 96-well plates imaged in about 24 minutes. Images were captured and exported and JPEG files. Spent culture media was transfered to black-well plates for the LDH assay, and remaining media was sorted at -80 C for later use. Cells were treated with RLT buffer and frozen until shipped for gene expression analysis. Total RNA was isolated from the cell suspension in 75 uL of Buffer RLT (Qiagen, Germantown, MD 20874) by Quintiles/Expression Analysis (Durham, NC) using a custom isolation procedure. Total RNA from each plate well was transferred to a preamplification plate. Fluidigm's 96.96 Dynamic ArrayTM (Fluidigm, Amsterdam, the Netherlands) technology was used for gene expression analyses by quantitative reverse transcription polymerase chain reaction (qRT-PCR, performed by Quintiles/Expression Analysis, Durham, NC)89. Standard TaqManTM Assays (Applied Biosystems/ThermoFisher Scientific, Foster City, CA) were used to assess the expression of 93 genes selected based on their selectivity and sensitivity to important hepatic receptors known to be modulated by environmental chemicals; importance in human hepatocyte functionality; and hepatotoxicity. […]

Compound	AC50	outcome
CCOC(=O)[C@]1(c2ccccc2)Oc2ccccc2[C@@H]1N	3.18 µM (active)	
COc1cc(C=O)cc2c1[C@H](COC(N)=O)[C@]1(OC(C)=O)ON2C[C@H]2[C@@H]1N2C(C)=O		inactive
O=[N+]([O-])C(Br)(CO)CO		inactive
CNC(=O)Oc1cccc2c1OC(C)(C)C2		inactive
[O-][Cl+]O		inactive
O=C(O)C1C2CCC(O2)C1C(=O)O (stereo not given)	34.7 µM (active)	
ClC1=C(Cl)C2(Cl)C3C(Cl)C=CC3C1(Cl)C2(Cl)Cl (stereo not given)		inactive
CC(C)COC(=O)c1ccccc1C(=O)OCC(C)C		inactive
O=[N+]([O-])c1ccc(Oc2ccc(Cl)cc2Cl)cc1		inactive
CC(C)(C)OOC(=O)c1ccccc1		inactive
CC(C)N(Cc1ccccc1)C(=O)C(C)(C)C		inactive
Clc1ccc(C(c2ccc(Cl)cc2)C(Cl)(Cl)Cl)cc1	68.1 µM (active)	
CCCSC(=O)N(CCC)CCC		inactive
O=C(Nc1ccccc1)c1ccccc1I	27.1 µM (active)	
O=C1CCCO1		inactive
CCNS(=O)(=O)C(F)(F)C(F)(F)C(F)(F)C(F)(F)C(F)(F)C(F)(F)C(F)(F)C(F)(F)F	48.2 µM (active)	
[Cl-].[Cl-].[Hg+2]	21.8 µM (active)	
CN(C)[C@@H]1C(=O)C(C(N)=O)=C(O)[C@@]2(O)C(=O)C3=C(O)c4c(O)cccc4[C@@](C)(O)[C@H]3C[C@@H]12		inactive
O=P(OCCCl)(OCCCl)OCCCl		inactive
CCC[CH2][Sn]([Cl])([CH2]CCC)[CH2]CCC	2.84 µM (active)	

Compound	AC50	outcome
c1ccc2c(c1)oc1ccccc12		inactive
CN(C)c1ccc(C(=O)c2ccc(N(C)C)cc2)cc1		inactive
Oc1ccccc1Cl		inactive
OCCCBr		inactive
Cn1cc(-c2ccccc2)c(=O)c(-c2cccc(C(F)(F)F)c2)c1		inactive
CCN(CC)N=O		inactive
CS(=O)(=O)NC(=O)c1cc(Oc2ccc(C(F)(F)F)cc2Cl)ccc1[N+](=O)[O-]		inactive
O=C(Oc1ccc(Br)cc1)N1CCN2CCC1CC2	34.8 µM (active)	
Brc1ccc(Oc2ccccc2)cc1		inactive
Clc1ccc(C(c2ccc(Cl)cc2)C(Cl)Cl)cc1	90.5 µM (active)	
CCOc1cccc(C2(N3CCN(c4ccccc4)CC3)CCC(C)CC2)c1 (stereo not given)		inactive
CCCCC(CC)COC(=O)c1ccc(C(=O)OCC(CC)CCCC)c(C(=O)OCC(CC)CCCC)c1 (stereo not given)		inactive
Nc1cc(Cl)cc(C(=O)O)c1Cl		inactive
Cc1ccc([N+](=O)[O-])cc1		inactive
CO[C@@H]1[C@H](OC(=O)NC(=O)CCl)CC[C@]2(CO2)[C@H]1[C@@]1(C)O[C@@H]1CC=C(C)C		inactive
C1=Cc2cccc3cccc1c23		inactive
c1ccc(C2CO2)cc1 (stereo not given)		inactive
CN(C)c1ccccc1		inactive
Nc1ccc(N=Nc2ccccc2)cc1	11.4 µM (active)	
CCCCOC(=O)c1ccccc1C(=O)OCc1ccccc1		inactive
